High-throughput results (PubChem)
EP2 modulator: modulators of human EP2 prostaglandin E2 receptor; actives 0.83% (n = 260,000); P43116; induction, % at 25 µM; EP2-expressing cells, cAMP HTRF FRET, PGE2 co-stimulation;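 active = compounds whose cAMP rise, as percent of the full-agonist control response, exceeds 60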;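 note: rat C6 glioma line stably carrying human EP2 under a CMV promoter; the protocol text gives 20 µM as final concentration; 100% = response of wells given 1 µM PGE2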
Target sequence (P43116 whole entry, looked up): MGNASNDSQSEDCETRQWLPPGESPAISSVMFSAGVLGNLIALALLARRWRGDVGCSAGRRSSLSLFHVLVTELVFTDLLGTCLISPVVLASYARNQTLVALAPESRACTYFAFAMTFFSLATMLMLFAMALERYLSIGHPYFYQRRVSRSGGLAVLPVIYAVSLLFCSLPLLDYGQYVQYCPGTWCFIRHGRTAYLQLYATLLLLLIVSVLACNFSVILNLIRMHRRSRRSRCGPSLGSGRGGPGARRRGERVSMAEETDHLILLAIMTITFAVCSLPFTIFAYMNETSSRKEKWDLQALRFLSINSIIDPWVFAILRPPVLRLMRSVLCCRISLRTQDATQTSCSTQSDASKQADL
CHT allo act: allosterically activates the human high affinity choline transporter; Q9GZV3; CHT-expressing cells, membrane potential dye, choline EC20; hits give high values; LV-AA mutant CHT in HEK293 cells; B-score at 10 µM; actives 0.49% (n = 310,000);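 active = initial fluorescence not abnormally high and integrated response B-score, plate-corrected, over 3 SD above library mean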
PGE2 EP2 inh: inhibitors of human EP2 prostaglandin E2 receptor; C6 glioma cells expressing human EP2, cAMP TR-FRET; cells stimulated with saturating PGE2; inhibition, % at 25 µM; actives 0.52% (n = 260,000);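 active = percent inhibition above 40 after rounding to a whole number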;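 note: rat C6 glioma host cells with rolipram phosphodiesterase inhibitor present; the protocol text gives 20 µM as final concentration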
CHT block: inhibitors of human choline transporter CHT; AID 488975; CHT-expressing cells, membrane potential dye, choline response; hits give low values; actives 0.86% (n = 310,000); Q9GZV3; B-score at 10 µM;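 active = B-score over 3 SD under the library average, and starting fluorescence ratio not unusually high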;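 note: choline stimulus applied at its EC90 after an EC20 pre-addition; B-score computed on integrated fluorescence ratio after choline addition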
* hit, by the source's call; i = inactive; / = not tested or not shown; ! = not confirmed by another sample. Rows were chosen to be rich in hits. Some 2.1% of all compounds tested hit in one or more screens of this group.

SMILES	EP2 modulator	CHT allo act	PGE2 EP2 inh	CHT block
Cc1nc(-c2ccccc2)cc(N2CCCC2)n1	11.8	i	7.6	i
C/C=C/Cn1c(SCc2ccccc2)nc2c1c(=O)[nH]c(=O)n2C	65.8*!	i	9.7	i
O=C(O)[C@H]1CN(C(=O)c2n[nH]c3c2CCCC3)C[C@@H]1c1ccccc1F	-22.8	/	/	/
COCC(=O)N1CCCN(c2nc3c(C)cccc3cc2C#N)CC1	-22.5	i	9.1	i
O=C(C1CCC(=O)N1Cc1ccccc1Cl)N1CCN(c2cccc(Cl)c2)CC1 (configuration not stated)	/	i	69.1*	i
CC(=O)n1cc(C(C[N+](=O)[O-])SCCN)c2ccccc21 (configuration not stated)	-50.0	i	50.3*	i
O=C(O)c1ccc(N=NNc2cccc([N+](=O)[O-])c2)cc1	-12.2	i	7.3	i
COC(=O)Cc1ccc(NC(=S)NCCCN2CCOCC2)cc1	14.5	i	4.4	-6.78*
Clc1ccc(CN2CCCCCC2)cc1	/	i	/	i
CCCCC[C@H](O)/C=C/[C@@H]1[C@@H](C/C=C\CCCC(=O)OC)[C@@H](O)C[C@H]1O	52.4	i	10.4	i
CCOc1ccc(NC(=O)Cn2sc3nc(C)cc(C)c3c2=O)cc1	-40.9	i	122.0*	i
C[N+](C)(C)CCCSc1nc2ccccc2[nH]1	20.7	/	41.9*	/
Cc1nc(SCc2c(F)cccc2Cl)c2c(=O)n(C)c(=O)n(C)c2n1	62.2*	i	7.9	i
O=Nc1c(O)n(Cc2cccc(C(F)(F)F)c2)c2ccccc12	63.9*	i	6.0	i
CCCNC(=O)c1cn(CC)c2cc(N3CCN(C)CC3)c(F)cc2c1=O	10.5	i	16.9	i
Cc1cc(C)cc(Oc2nc(C(F)(F)F)nc3ccccc23)c1	60.6*	i	8.7	i
CC1=NOC(=O)/C1=C\c1ccc(-c2cc(Cl)ccc2Cl)o1	-14.6	i	60.5*	i
Cc1ccccc1CN1CCSc2sccc2C1=O	61.6*	i	1.4	i
CCOC(=O)c1ccccc1NC(=O)CSc1nnnn1C1CCCCC1	63.6*!	i	3.2	i
Cc1ccc2cc(C(c3nnnn3Cc3ccccc3)N3c4ccccc4CC3C)c(=O)[nH]c2c1C (configuration not stated)	50.1	/	6.9	/
CCCOc1ccccc1C1CC(=O)NC2=C1C(=O)CCC2 (configuration not stated)	30.3	i	8.8	i
Nc1nc(/C=C/c2c[nH]c3ccccc23)nc(-c2ccccc2O)n1	-117.1	/	91.4*	/
CCN1CCc2c(sc(NC(=S)NC(=O)/C=C/c3ccccc3)c2C(N)=O)C1	-177.0	/	83.8*	/
CCSc1cnn(-c2ccccc2)c(=O)c1SCC	2.9	i	136.2*	i
CCCC(c1nnnn1C1CCCCC1)N(Cc1ccco1)Cc1cc2c(C)cc(C)cc2[nH]c1=O (configuration not stated)	69.0*	/	19.6	/
SMILES	EP2 modulator	CHT allo act	PGE2 EP2 inh	CHT block
CCOc1ccc(S(=O)(=O)Nc2cc(OC)ccc2OC)cc1	-28.2	i	9.0	i
COc1ccc2[nH]c(=O)c(CN(Cc3ccco3)C(=O)Nc3ccccc3F)cc2c1	-29.0	/	4.8	/
CCCc1nc2sc3c(=O)[nH]cnc3c2c2c1CCCC2	71.7*	i	7.3	i
Cc1cc(C)c2nc(N3CCCCC3)c(C#N)cc2c1	62.5*	/	7.1	/
CCNc1nc(NC(C)C)nc(SCCOC(=O)c2ccccc2)n1	61.4*	i	3.5	i
CCCCc1ccc(NC(=O)N2CCN(c3cc(C)nc4ccccc34)CC2)c(C)c1	/	i	/	i
CCc1nc(N=C(N)N)nc2ccc(C)cc12	8.2	/	9.4	/
COc1cccc2c(=O)cc(C)n(CC(=O)Nc3ccccc3C)c12	-20.5	i	10.1	i
O=S1(=O)N[C@H]2CC[C@H]3NS(=O)(=O)N[C@H]4CC[C@@H](N1)N4S(=O)(=O)N23	26.8	/	45.3*	/
Cc1cc(C)c(NC(=O)/C(=C/c2ccccc2)c2ccccc2)c(C)c1	61.9*	i	2.8	i
CCC(c1nnnn1C(C)(C)C)N(Cc1ccccc1)Cc1cc2cc(OC)ccc2[nH]c1=O (configuration not stated)	68.5*	/	11.8	/
O=[N+]([O-])c1c(Nc2ccccn2)cc(Cl)c2nonc12	-88.1	i	56.5*	i
Clc1ccc(CN2CCCN(Cc3ccc(Cl)cc3)C2c2cc3ccccc3c3ccccc23)cc1	12.3	/	51.1*	/
COc1cccc(/C=N/N2CCN(C3c4ccccc4-c4ccccc43)CC2)c1O	65.5*	i	8.7	i
CC1=NN(c2ccc(Br)cc2)C(=O)/C1=C/c1ccc(-c2ccccc2C(=O)O)o1	/	i	/	-7.23*
O=C1Nc2ccccc2C1=Nc1ccc(Cl)cc1	/	i	/	i
Cc1cc(SC(C)C(=O)Nc2c(C)n(C)n(-c3ccccc3)c2=O)nc2ccccc12 (configuration not stated)	21.1	i	4.4	i
CCSc1cnn(-c2ccccc2)c(=O)c1Cl	/	i	/	i
Cc1cc2cc3c(cc2n2c(=O)n(CC(=O)NC(C)(C)C)nc12)OCO3	-10.6	/	3.4	/
CCC(CN1CCN(C)CC1)NC(=O)Cc1ccc2c(c1)CCC2 (configuration not stated)	-33.3	/	46.0*	/
CC1CN(c2nc3c(c(=O)[nH]2)CCN(Cc2cc(Br)cs2)C3)CC(C)O1 (configuration not stated)	-10.5	/	/	/
C[C@H](CCC(=O)O)[C@H]1CC[C@H]2[C@@H]3CC[C@@H]4C[C@H](O)CC[C@]4(C)[C@H]3C[C@H](O)[C@]12C	/	i	11.7	-6.52*
O=C(Nc1ccc2c(c1)OCO2)c1snc2c(=O)[nH]cnc12	6.8	/	30.5	/
Cc1nc2cc(NC(=O)/C=C/c3ccc(N(C)C)cc3)ccc2s1	-117.3	/	82.3*	/
Cc1cccc(N2CCN(C(=O)Cn3sc4nc(C)cc(C)c4c3=O)CC2C)c1 (configuration not stated)	-9.9	i	121.3*	i
SMILES	EP2 modulator	CHT allo act	PGE2 EP2 inh	CHT block
CO/N=C/NC(=O)NOCc1ncc(C(F)(F)F)cc1Cl	27.9	i	-5.5	i
COc1ccccc1NC(=O)N(Cc1ccccc1)Cc1cc2cc3c(cc2[nH]c1=O)OCCO3	-24.4	/	10.7	/
COCCn1c(=O)n(CC(=O)N2CCc3ccccc32)c2cccnc21	6.2	/	/	/
Oc1ccccc1-c1nc2cnccn2c1NCc1ccc2c(c1)OCO2	-48.0	/	/	/
CCCCC[C@H](O)/C=C/[C@@H]1[C@@H](C/C=C\CCCC(=O)O)[C@H]2CO[C@@H]1C2	97.8*	i	11.4	i
O=C1c2ccsc2SCCN1Cc1cccc(Cl)c1	61.1*	i	9.9	i
CC[n+]1c(/C=C/Nc2ccccc2)oc2ccc(OC)cc21	-58.3	i	4.8	i
